# ABHD5 PLIN5 PPI: ABHD5-PLIN5 interaction inhibitors, primary screen, cell lysate, split luciferase complementation, luminescence. Perilipin-5 (Homo sapiens) + 1-acylglycerol-3-phosphate O-acyltransferase ABHD5 (Homo …. Split G. princeps luciferase complementation, 4 h. inhibition, % at 4 µM. actives 0.78% (n = 360,000). AID 602281, 2012;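 active = inhibition above the mean inhibition across every tested compound plus 3 SD, cut at about 22% in these data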;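 also: 0% = DMSO only wells and the 100% control is not disclosed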
# Peg3 prom inh-1: Peg3 promoter-driven luciferase inhibitors, primary screen, cell-based, HeLa, luciferase luminescence | HeLa PEG-Prom luciferase reporter, overnight | inhibition, % at 20 µM | actives 1.7% (n = 360,000);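 active = inhibition of at least 50% at 20 µM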
# CF NFkB block: inhibitors of PAF-induced NF-kB signaling, primary screen, cell-based, GFP fluorescence, uHTS | inhibition, % at 5 µM | KKLEB NF-kB-GFP reporter, GFP fluorescence overnight | actives 0.86% (n = 360,000);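 active = at least 50% inhibition at 5 µM, scaled per plate between neutral and stimulator controls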;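 also: PAF is a Pseudomonas aeruginosa culture filtrate used as stimulus; plate controls were PAF-stimulated DMSO wells for no effect and unstimulated DMSO wells for full effect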
# HIF-2a inh: HIF-2a reporter inhibitors, primary screen, luminescence, 786-0 RCC cells | 786-0 RCC cells HIF-2a reporter, luciferase luminescence, overnight | inhibition, % at 18.8 µM | actives 0.72% (n = 360,000);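 active = inhibition of the luminescence signal of 40% or more relative to plate controls, in a single-dose primary screen at 18.75 µM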
# Mdm2-MdmX inh: inhibitors of human Mdm2-MdmX association, primary screen, cell-based, luminescence, split luciferase, SaOS-2, uHTS; inhibition, % at 8 µM; actives 3% (n = 330,000); Protein Mdm4 (Homo sapiens) + E3 ubiquitin-protein ligase Mdm2 (Homo sapiens), …; SaOS-2 split-luciferase Mdm2/MdmX complementation;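 active = inhibition of at least 50% at 8 µM in the primary screen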
# KKLEB cytotox: cytotoxicity in KKLEB CF airway cells, primary screen, cytotoxicity control for CF NF-kB inhibitor project, cell-based, uHTS, fluorescence assay plates. KKLEB CF airway cells viability, ATPlite luminescence, overnight; hits give low values; cells stimulated with P. aeruginosa culture filtrate. activity change (cytotoxicity), % at 5 µM. AID 602141, 2011. actives 0.36% (n = 360,000);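 active = corrected activity change at or below -50% at 5 µM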
# Peg3 prom inh-2: Peg3 promoter reporter inhibitors, retest, confirmation, cell-based, HeLa, luciferase reporter, single concentration; actives 84% (n = 1,300); AID 602417, 2012; shares compounds with Peg3 prom inh-1; HeLa PEG-Prom luciferase reporter, luminescence, overnight; inhibition, % at 20 µM;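 active = at 20 µM dose, 40% or more inhibition averaged across four replicates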
# CF NFkB inh conf: inhibitors of PAF-induced NF-kB signaling, retest, confirmation, cell-based, GFP fluorescence, single concentration | KKLEB CF airway cells, overnight | actives 64% (n = 1,300) | inhibition, % at 5 µM | shares compounds with CF NFkB block; in the data active = inhibition above about 40%;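 also: stimulus PAF is a Pseudomonas aeruginosa filtrate and not platelet activating factor; plate controls were DMSO wells with stimulus for no effect and unstimulated DMSO wells for full effect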
# ABHD5 PLIN5 conf: ABHD5-PLIN5 interaction inhibitors, confirmation, biochemical, luminescence; shares compounds with ABHD5 PLIN5 PPI; AID 651612, 2012; actives 67% (n = 2,200); inhibition, % at 4 µM; in the data active = inhibition above about 23%;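 also: 0% = DMSO vehicle wells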
# HNF4 counter: HNF4 dimerization inhibitors, counter-screen for ABHD5-PLIN5 interaction inhibitor project, biochemical, split-luciferase complementation, luminescence; inhibition, % at 4 µM; actives 77% (n = 2,200); shares compounds with ABHD5 PLIN5 PPI;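 active = mean inhibition across replicate wells exceeding the computed hit threshold, cut at about 13% in these data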;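 also: light from luciferase halves that rejoin when HNF4 fusion proteins dimerize; 0% = DMSO only wells and the 100% control is not given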
# Starred values were filed as active, the others as inactive; . = no result shown. Hits are enriched below; roughly 4.6% of the tested compounds scored in any of these assays.
SMILES,ABHD5 PLIN5 PPI,Peg3 prom inh-1,CF NFkB block,HIF-2a inh,Mdm2-MdmX inh,KKLEB cytotox,Peg3 prom inh-2,others
COC1CC(C)C(OC)c2cc(O)cc(c2O)NC(=O)C(C)=CC=CC(C)C(OC(N)=O)C(C)=CC(C)C1OC (stereo not drawn),42.8*,57.4*,39.6,28.7,.,2.1,48.1*,ABHD5 PLIN5 conf=51.7*;HNF4 counter=92.7*
O=C(C1=C[C@@H](C2CCCCC2)C[C@@H](OCc2ccc(CO)cc2)O1)N1CCN(Cc2ccc3c(c2)OCO3)CC1,16.2,37.1,-18.8,3.5,37.2,3.4,.,
CCCCC[C@@H](C)N1C[C@H](COCc2ccccc2)Oc2cc(N3CC[C@H](N(C)C)C3)ccc2S1(=O)=O,11.8,.,.,21.6,.,.,.,
NC(N)=N/N=C/c1ccc(Cl)cc1Cl,-1.6,69.3*,12.2,-46.1,42.1,-22.1,82.9*,
Cc1ccc(CC2(OCCN(C)C)CCC(C(C)(C)C)CC2)cc1 (stereo not drawn),26.4*,95.4*,20.7,-3.8,.,-0.9,100.8*,ABHD5 PLIN5 conf=30.2*;HNF4 counter=1.7
CS(=O)(=O)c1ccc(C(=O)NCCN2C(=O)S/C(=C\c3cccnc3)C2=O)cc1[N+](=O)[O-],55.5*,99.2*,78.0*,7.5,49.6,-68.0*,54.1*,ABHD5 PLIN5 conf=67.5*;HNF4 counter=44.1*
N#Cc1ccc(C(C(=O)NCc2ccccc2)n2c(=O)c(-c3cc4ccccc4[nH]3)nc3ccccc32)cc1 (stereo not drawn),4.0,.,.,-31.4,.,.,.,
CC(C)(C)OC(=O)CC(S(=O)(=O)c1ccccc1)S(=O)(=O)c1ccccc1,8.8,81.5*,85.5*,-80.0,.,-16.4,97.1*,CF NFkB inh conf=25.3
Cc1ccccc1NC(=O)C(=Cc1ccc(C(=O)O)cc1)C(=O)Nc1ccccc1C,27.4*,59.4*,-0.2,41.7*,.,-44.5,50.2*,ABHD5 PLIN5 conf=64.8*;HNF4 counter=45.5*
CC(=O)N1CCN(C(=O)C(Cc2c[nH]c3ccccc23)NC(=O)c2ccccc2Cl)CC1 (stereo not drawn),-2.4,23.8,3.7,9.2,21.5,4.2,.,
O=S1(=O)CCOC(CO)CN1Cc1ccc(Cl)c(Cl)c1 (stereo not drawn),0.2,2.1,-18.4,-2.7,7.4,-5.9,.,
Cc1onc(-c2ccccc2)c1C(=O)N1CCCC(C)(C(=O)NS(=O)(=O)C2CC2)C1 (stereo not drawn),4.2,2.4,-29.1,5.5,.,2.7,.,
Nc1ccc(O)c2ccccc12,.,.,.,.,14.3,.,.,
O=c1cc2oc3cc(O)c(O)cc3c(-c3ccccc3[N+](=O)[O-])c-2cc1O,11.2,60.3*,11.8,16.9,49.1,-20.3,74.7*,
CCc1ccc(/C=C2/SC(N3CCOCC3)=NC2=O)cc1,-2.1,-24.6,-10.6,-53.5,14.5,-0.9,.,
CC(=O)c1ccccc1-c1csc2ncnc(Sc3nnnn3C)c12,0.0,53.9*,43.1,8.2,32.2,-27.0,7.4,
COc1ccc2c(c1)C=C([C@@H]1C[C@H]3CN(c4ccccc4)C(=O)[C@]34CCCN14)CO2,-2.3,71.1*,-0.1,15.2,15.7,14.2,52.8*,
CC(C)(C)c1ccc(S(=O)(=O)NCCN2CCOCC2)cc1,-1.5,13.8,6.5,16.5,.,-9.9,.,

# High-throughput results as filed in PubChem.
